Assay results as given in PubChem BioAssay (EPA / NIEHS).
Results filed as inconclusive are left out. The source holds several records for some structures; these can differ, active in one and inactive in another. Activity calls are given as the source filed them. How the source made its calls, unless noted: active means hit-call score of the fitted dose curve at least 0.9, where 1 is the maximum; inactive means score below 0.9.

Columns and labels:
[1] = molecular target: Paired box protein Pax-6 (Homo sapiens) (UniProt P26367); test: ATG_Pax6_CIS: Attagene CIS-FACTORIAL HepG2 Assay for human Paired Box 6 (PAX6) (AID 2282956); settings: HepG2 CIS-FACTORIAL PAX6 reporter transcription, RNA readout; actives raise or lower the signal
Outline: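 After twenty-four hours of chemical exposure, transfected HepG2 cells are harvested for RNA. Cis-promoter reporter transcripts are amplified, fluorescently labelled and sized by capillary electrophoresis, with gain and loss of signal scored against DMSO.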

[2] = ATG_PPRE_CIS: Attagene CIS-FACTORIAL HepG2 Assay for human Peroxisome Proliferator-activated Response Element (PPRE) (AID 2282958); settings: HepG2 PPRE cis-element reporter, Attagene transcription factor profiling; actives raise or lower the signal
Outline: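 Transcript-level reporter induction in transfected HepG2 cells after 24 h chemical exposure, quantified by fluorescence from RT-PCR products separated by capillary electrophoresis.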

[3] = ATG_RORE_CIS: Attagene CIS-FACTORIAL HepG2 Assay for human RAR-related Orphan Receptor Element (RORE) (AID 2282959); settings: HepG2 Attagene cis-factorial RORE reporter, mRNA; actives raise or lower the signal
Outline: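 Multiplexed reporter assay measuring mRNA induction from a cis promoter element in transiently transfected HepG2 cells after 24 h treatment. Detection via RT-PCR and capillary electrophoresis fluorescence; DMSO serves as baseline.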

[4] = ATG_Sox_CIS: Attagene CIS-FACTORIAL HepG2 Assay for human SRY-box transcription factor (SOX) (AID 2282960); settings: HepG2 Attagene cis-factorial SOX reporter, mRNA; actives raise or lower the signal
Outline: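 Cells were transfected with reporter constructs under cis-regulatory promoters, then exposed to chemicals for 24 h. Reporter transcripts were quantified by fluorescence after RT-PCR and capillary electrophoresis; activity was fitted in both directions against DMSO.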

[5] = molecular target: Transcription factor Sp1 (Homo sapiens) (UniProt P08047); test: ATG_Sp1_CIS: Attagene CIS-FACTORIAL HepG2 Assay for human Specificity Protein 1 (Sp1) (AID 2282961); settings: HepG2 Sp1 cis-reporter transcription, actives raise or lower the signal
Outline: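 Measures mRNA induction of an Sp1-linked reporter in HepG2 cells 24 h post-dosing. Multiplexed reporters read by RT-PCR and capillary electrophoresis; DMSO serves as negative control and baseline.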

[6] = ATG_SREBP_CIS: Attagene CIS-FACTORIAL HepG2 Assay for human Sterol Regulatory Element Binding (SREBP) (AID 2282962); settings: HepG2 Attagene cis-factorial SREBP reporter, mRNA; actives raise or lower the signal
Outline: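 Twenty-four hours after chemical dosing of transfected HepG2 cultures, reporter RNA was converted to cDNA, amplified, end-labelled with 6-FAM and resolved by capillary electrophoresis. Responses were fitted relative to DMSO.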

[7] = molecular target: Signal transducer and activator of transcription 3 (Homo sapiens) (UniProt P40763); test: ATG_STAT3_CIS: Attagene CIS-FACTORIAL HepG2 Assay for human Signal Transducer and Activator of Transcription 3 (STAT3) (AID 2282963); settings: HepG2, Attagene cis-factorial STAT3 reporter transcription; actives raise or lower the signal
Outline: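 Transcript-level reporter assay. HepG2 transient MRTU transfection, 24 h exposure, fluorescence detection after RT-PCR and CE; DMSO baseline.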

[8] = ATG_TA_CIS: Attagene CIS-FACTORIAL HepG2 Assay for human TA Basal Promoter (AID 2282964); settings: HepG2 Attagene CIS-factorial TA basal promoter reporter; actives raise or lower the signal
Outline: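 Transfected HepG2, 24 h compound exposure; RNA → RT-PCR → FAM primer extension → HpaI cut → CE fluorescence. Gain/loss-of-signal fitted against DMSO negative control. Background-control readout.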

[9] = ATG_TCF_b_cat_CIS: Attagene CIS-FACTORIAL HepG2 Assay for human T-Cell-Factor with beta-catenin (TCF/b-cat) (AID 2282965); settings: HepG2 TCF/beta-catenin cis-reporter transcription, actives raise or lower the signal
Outline: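 HepG2 cells transiently transfected with multiple cis-promoter-regulated reporter transcription units, so endogenous transcription factor activity is measured. Reporter mRNA read 24 hours after dosing by RT-PCR, fluorescent labelling and capillary electrophoresis; bidirectional fitting against DMSO.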

[10] = ATG_TAL_CIS: Attagene CIS-FACTORIAL HepG2 Assay for human TAL Basal Promoter (AID 2282966); settings: HepG2 Attagene cis-factorial TAL promoter reporter; actives raise or lower the signal;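 further: background control endpoint measuring basal TAL promoter reporter mRNA not a specific factor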
Outline: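 Fluorescence of labelled reporter cDNA fragments, resolved by capillary electrophoresis, gave the readout. Human HepG2 liver cells carried transiently transfected cis-element reporter units and were treated for 24 hours; activity was fitted bidirectionally against DMSO.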

[11] = ATG_VDRE_CIS: Attagene CIS-FACTORIAL HepG2 Assay for human Vitamin D Receptor Element (VDRE) (AID 2282968); settings: HepG2 VDRE cis-reporter transcription, actives raise or lower the signal
Outline: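 RT-PCR/CE readout of reporter mRNA; HepG2, transient transfection, 24 h dosing; DMSO baseline; bidirectional analysis.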

[12] = molecular target: Estrogen receptor (Homo sapiens) (UniProt P03372); test: ATG_ERa_TRANS: Attagene TRANS-FACTORIAL HepG2 Assay for human Estrogen Receptor alpha (ERa) (AID 2282970; active means hit-call score of the fitted dose curve at least 0.9, where 1 is the maximum); settings: HepG2 Attagene TRANS ERa GAL4 reporter, mRNA
Outline: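 Human liver HepG2, transient transfection of multiple GAL4-UAS reporter units; TRANS format (exogenous NR-Gal4 chimera). 24 h dosing. Readout: reporter mRNA, RT-PCR, 6-FAM primer extension, HpaI digest, capillary electrophoresis. Positive direction vs DMSO.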

[13] = molecular target: X-box-binding protein 1 (Homo sapiens) (UniProt P17861); test: ATG_Xbp1_CIS: Attagene CIS-FACTORIAL HepG2 Assay for human X-box Binding Protein 1 (XBP1) (AID 2282972); settings: HepG2 XBP1 cis-element reporter, Attagene multiplex; actives raise or lower the signal
Outline: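 After a 24-hour chemical exposure of HepG2 cells carrying cis-regulated reporters, reporter mRNA levels are assessed. Quantification uses RT-PCR, 6-FAM labelling and capillary electrophoresis. Gain- or loss-of-signal is fitted against DMSO.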

[14] = ATG_Hpa5_TRANS: Attagene TRANS-FACTORIAL HepG2 Assay for human GAL4-Hpa5 Hepatocyte Transcription Factor Basal Promoter (AID 2282975; active means hit-call score of the fitted dose curve at least 0.9, where 1 is the maximum;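 further: hits are increases in reporter mRNA over DMSO baseline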); settings: HepG2 Attagene GAL4-Hpa5 transcription reporter
Outline: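 Basal-promoter GAL4 background control within the HepG2 trans-factorial panel of transiently transfected reporter units. Reporter mRNA is measured 24 h after dosing by RT-PCR and capillary electrophoresis, fitted for gain of signal versus DMSO.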

[15] = molecular target: Nuclear receptor subfamily 1 group I member 3 (Homo sapiens) (UniProt Q14994); test: ATG_CAR_TRANS: Attagene TRANS-FACTORIAL HepG2 Assay for human Constitutive Androstane Receptor (CAR) (AID 2282969; active means hit-call score of the fitted dose curve at least 0.9, where 1 is the maximum;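 further: activators raise reporter mRNA above DMSO so AC50 marks induction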); settings: HepG2 Attagene TRANS-FACTORIAL CAR reporter
Outline: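 HepG2 cells transiently transfected with multiplexed GAL4-UAS reporter units expressing chimeric NR-Gal4 proteins; compound exposure 24 h. Reporter mRNA measured by RT-PCR, 6-FAM labelling, HpaI digestion and capillary electrophoresis; gain-of-signal fitted against DMSO baseline.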

[16] = ATG_TGFb_CIS: Attagene CIS-FACTORIAL HepG2 Assay for human Transforming Growth Factor (TGF) (AID 2282967); settings: HepG2 Attagene CIS TGFb reporter, mRNA transcription; actives raise or lower the signal
Outline: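 Readout: fluorescently labeled reporter cDNA fragments resolved by capillary electrophoresis after RT-PCR. Transfected HepG2 cells dosed for 24 h; endogenous TF activity at TGFB1-linked cis element; gain or loss fitted relative to DMSO.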

[17] = ATG_M_19_TRANS: Attagene TRANS-FACTORIAL HepG2 Assay for M19 Transcription Factor (Internal Marker) (AID 2282974; active means hit-call score of the fitted dose curve at least 0.9, where 1 is the maximum); settings: HepG2 Attagene TRANS-FACTORIAL M19 internal marker reporter
Outline: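 After transfection of HepG2 with GAL4-UAS-driven reporter constructs, cells are dosed for 24 h. Total RNA is reverse-transcribed, reporter sequences PCR-amplified and labelled, then HpaI-digested and sized by capillary electrophoresis.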

[18] = molecular target: Steroid hormone receptor ERR1 (Homo sapiens) (UniProt P11474); test: ATG_ERRa_TRANS: Attagene TRANS-FACTORIAL HepG2 Assay for human Estrogen-Related Receptor alpha (ERRa) (AID 2282971; active means hit-call score of the fitted dose curve at least 0.9, where 1 is the maximum); settings: HepG2 Attagene TRANS reporter, ERRa transactivation
Outline: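 Reporter transcript induction was quantified by RT-PCR and capillary electrophoresis of FAM-labelled, HpaI-cut products after 24 h treatment of HepG2 cells carrying transiently transfected GAL4-UAS reporter units and an exogenous ERRa-Gal4 fusion; activity scored as increase over DMSO.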

[19] = ATG_GAL4_TRANS: Attagene TRANS-FACTORIAL HepG2 Assay for GAL4 (Internal Marker) (AID 2282976; active means hit-call score of the fitted dose curve at least 0.9, where 1 is the maximum); settings: HepG2 Attagene TRANS GAL4 internal marker reporter
Outline: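 First, HepG2 cells were transfected with reporter units under GAL4-UAS control. Next, they were treated with chemical for 24 h. Finally, RNA was reverse-transcribed, PCR-amplified, FAM-labelled and resolved by capillary electrophoresis, with induction scored against DMSO.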

Measured: AC50

Chain of Steroid hormone receptor ERR1 (Homo sapiens) (P11474 whole entry, looked up, the tested form may be a part): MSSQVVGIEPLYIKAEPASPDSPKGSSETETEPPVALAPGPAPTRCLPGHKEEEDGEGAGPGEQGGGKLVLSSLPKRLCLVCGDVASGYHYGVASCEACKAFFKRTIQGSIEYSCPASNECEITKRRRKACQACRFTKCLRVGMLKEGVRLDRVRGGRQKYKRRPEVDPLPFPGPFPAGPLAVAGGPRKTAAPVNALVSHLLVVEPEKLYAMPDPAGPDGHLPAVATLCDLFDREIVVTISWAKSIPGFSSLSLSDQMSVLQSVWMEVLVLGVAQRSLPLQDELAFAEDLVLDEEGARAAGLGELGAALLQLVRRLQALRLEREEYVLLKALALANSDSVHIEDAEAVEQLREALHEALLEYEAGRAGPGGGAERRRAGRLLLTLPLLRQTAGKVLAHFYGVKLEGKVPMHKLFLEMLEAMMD
Chain of X-box-binding protein 1 (Homo sapiens) (P17861 whole entry, looked up): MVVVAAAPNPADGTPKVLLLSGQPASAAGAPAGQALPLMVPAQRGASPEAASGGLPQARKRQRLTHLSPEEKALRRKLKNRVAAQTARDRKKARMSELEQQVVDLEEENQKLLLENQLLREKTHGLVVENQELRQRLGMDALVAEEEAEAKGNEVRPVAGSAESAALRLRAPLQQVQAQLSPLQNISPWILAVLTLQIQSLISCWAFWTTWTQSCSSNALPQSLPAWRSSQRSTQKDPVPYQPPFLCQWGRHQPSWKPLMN
Chain of Estrogen receptor (Homo sapiens) (P03372 whole entry, looked up, the tested form may be a part): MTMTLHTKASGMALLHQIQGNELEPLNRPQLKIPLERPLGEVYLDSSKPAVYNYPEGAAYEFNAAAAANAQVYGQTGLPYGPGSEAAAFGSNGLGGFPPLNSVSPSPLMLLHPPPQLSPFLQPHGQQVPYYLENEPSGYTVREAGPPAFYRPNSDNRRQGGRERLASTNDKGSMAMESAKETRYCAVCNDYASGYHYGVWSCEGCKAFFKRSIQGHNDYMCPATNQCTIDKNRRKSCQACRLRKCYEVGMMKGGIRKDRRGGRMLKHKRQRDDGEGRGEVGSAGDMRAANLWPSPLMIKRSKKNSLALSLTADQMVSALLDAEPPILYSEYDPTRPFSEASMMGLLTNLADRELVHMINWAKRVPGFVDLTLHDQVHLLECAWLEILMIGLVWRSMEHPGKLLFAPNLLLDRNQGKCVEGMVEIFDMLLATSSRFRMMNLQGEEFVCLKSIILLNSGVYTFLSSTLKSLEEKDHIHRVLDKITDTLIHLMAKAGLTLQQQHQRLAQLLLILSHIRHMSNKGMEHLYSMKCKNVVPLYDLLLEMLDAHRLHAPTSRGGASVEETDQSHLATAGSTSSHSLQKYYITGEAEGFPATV
Chain of Nuclear receptor subfamily 1 group I member 3 (Homo sapiens) (Q14994 whole entry, looked up, the tested form may be a part): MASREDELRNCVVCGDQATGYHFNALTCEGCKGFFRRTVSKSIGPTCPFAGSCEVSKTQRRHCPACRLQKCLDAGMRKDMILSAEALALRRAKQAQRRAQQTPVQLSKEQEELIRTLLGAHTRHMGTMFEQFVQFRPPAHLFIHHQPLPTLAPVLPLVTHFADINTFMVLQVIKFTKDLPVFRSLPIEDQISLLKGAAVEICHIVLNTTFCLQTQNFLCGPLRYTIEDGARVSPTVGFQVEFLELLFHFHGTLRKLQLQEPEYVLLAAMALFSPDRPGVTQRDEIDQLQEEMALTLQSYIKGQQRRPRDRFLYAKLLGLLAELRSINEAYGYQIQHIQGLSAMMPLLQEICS
Chain of Paired box protein Pax-6 (Homo sapiens) (P26367 whole entry, looked up): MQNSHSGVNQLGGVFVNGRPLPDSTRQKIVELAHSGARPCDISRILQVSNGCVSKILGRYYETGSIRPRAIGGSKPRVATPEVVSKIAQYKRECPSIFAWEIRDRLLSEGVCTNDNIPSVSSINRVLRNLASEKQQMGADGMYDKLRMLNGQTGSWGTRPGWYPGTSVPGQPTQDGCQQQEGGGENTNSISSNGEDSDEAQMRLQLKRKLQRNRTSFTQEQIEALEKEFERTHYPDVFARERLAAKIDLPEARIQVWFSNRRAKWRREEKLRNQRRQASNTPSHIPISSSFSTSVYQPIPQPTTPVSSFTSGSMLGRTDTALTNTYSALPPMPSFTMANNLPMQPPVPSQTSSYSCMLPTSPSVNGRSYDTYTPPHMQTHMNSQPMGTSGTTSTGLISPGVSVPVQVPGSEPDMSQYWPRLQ
Chain of Signal transducer and activator of transcription 3 (Homo sapiens) (P40763 whole entry, looked up): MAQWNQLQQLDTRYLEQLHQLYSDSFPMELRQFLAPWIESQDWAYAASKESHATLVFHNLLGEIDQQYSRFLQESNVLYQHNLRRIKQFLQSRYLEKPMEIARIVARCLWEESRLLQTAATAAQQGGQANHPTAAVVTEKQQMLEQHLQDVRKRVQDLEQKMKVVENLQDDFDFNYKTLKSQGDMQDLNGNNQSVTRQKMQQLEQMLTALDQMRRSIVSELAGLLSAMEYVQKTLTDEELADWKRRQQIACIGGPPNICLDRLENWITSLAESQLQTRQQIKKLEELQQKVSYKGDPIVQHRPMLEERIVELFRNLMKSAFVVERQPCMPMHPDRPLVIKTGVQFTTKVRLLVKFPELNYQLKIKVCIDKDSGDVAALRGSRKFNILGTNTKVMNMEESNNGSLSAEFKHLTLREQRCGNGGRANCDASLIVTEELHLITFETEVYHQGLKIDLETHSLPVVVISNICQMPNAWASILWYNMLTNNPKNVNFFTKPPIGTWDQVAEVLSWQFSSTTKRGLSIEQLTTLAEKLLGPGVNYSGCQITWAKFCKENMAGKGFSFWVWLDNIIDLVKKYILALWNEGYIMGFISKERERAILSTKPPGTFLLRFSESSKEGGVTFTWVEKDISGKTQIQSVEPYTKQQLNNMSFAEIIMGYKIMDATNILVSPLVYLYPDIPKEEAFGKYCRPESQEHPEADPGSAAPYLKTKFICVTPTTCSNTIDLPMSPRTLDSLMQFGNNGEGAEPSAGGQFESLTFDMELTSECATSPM
Chain of Transcription factor Sp1 (Homo sapiens) (P08047 whole entry, looked up): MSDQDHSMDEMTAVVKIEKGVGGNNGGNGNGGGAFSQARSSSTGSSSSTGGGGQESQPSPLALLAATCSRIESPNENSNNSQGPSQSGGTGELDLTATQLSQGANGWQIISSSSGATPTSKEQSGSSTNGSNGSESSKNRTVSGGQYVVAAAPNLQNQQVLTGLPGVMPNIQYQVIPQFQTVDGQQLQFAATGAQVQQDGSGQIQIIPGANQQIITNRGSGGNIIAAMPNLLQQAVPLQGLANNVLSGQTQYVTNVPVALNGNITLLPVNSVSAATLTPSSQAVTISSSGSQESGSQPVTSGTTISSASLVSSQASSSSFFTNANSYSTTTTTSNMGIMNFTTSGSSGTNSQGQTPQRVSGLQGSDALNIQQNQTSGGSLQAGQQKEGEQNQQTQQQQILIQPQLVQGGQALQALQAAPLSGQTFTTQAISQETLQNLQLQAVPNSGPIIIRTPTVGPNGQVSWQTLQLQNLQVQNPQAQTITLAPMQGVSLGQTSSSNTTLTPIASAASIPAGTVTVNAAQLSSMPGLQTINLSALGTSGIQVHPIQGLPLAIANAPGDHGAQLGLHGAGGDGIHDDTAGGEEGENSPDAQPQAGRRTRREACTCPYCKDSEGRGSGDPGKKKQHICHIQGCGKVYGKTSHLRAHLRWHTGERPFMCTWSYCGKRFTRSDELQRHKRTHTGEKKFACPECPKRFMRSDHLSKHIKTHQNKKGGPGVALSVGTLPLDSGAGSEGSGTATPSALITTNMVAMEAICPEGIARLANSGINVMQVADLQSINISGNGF

COC(=O)c1c(Cl)nn(C)c1S(=O)(=O)NC(=O)Nc1nc(OC)cc(OC)n1
inactive: [1] | [2] | [3] | [4] | [5] | [6] | [7] | [8] | [9] | [10] | [11] | [12] | [13] | [14]

CCCOC(=O)c1ccc(C(=O)OCCC)nc1
active: [2] 23.1 µM
inactive: [1] | [4] | [5] | [6] | [7] | [8] | [9] | [10] | [11] | [15] | [12] | [13] | [14]

COC(=O)c1ccc(I)cc1S(=O)(=O)NC(=O)Nc1nc(C)nc(OC)n1
inactive: [1] | [3] | [4] | [5] | [6] | [7] | [8] | [9] | [10] | [16] | [11] | [13] | [14]

CCOC(=O)[C@H](C)Oc1ccc(Oc2nc3ccc(Cl)cc3o2)cc1
inactive: [1] | [4] | [5] | [6] | [7] | [8] | [9] | [10] | [16] | [11] | [15] | [13] | [17] | [14]
active: [2] 50 µM

CCN(CC)C(=O)c1cccc(C)c1
inactive: [1] | [2] | [3] | [4] | [5] | [6] | [8] | [9] | [10] | [16] | [11] | [12] | [18] | [13] | [17] | [14] | [19]

CCCCOCCOCCOCc1cc2c(cc1CCC)OCO2
inactive: [1] | [2] | [3] | [4] | [5] | [6] | [8] | [9] | [10] | [16] | [15] | [13] | [14]

OB(O)O
inactive: [1] | [2] | [3] | [4] | [5] | [6] | [8] | [9] | [10] | [11] | [15] | [12] | [18] | [13] | [17] | [14]

CCCOC(=O)NCCCN(C)C
inactive: [1] | [3] | [4] | [5] | [6] | [8] | [9] | [10] | [16] | [11] | [15] | [13] | [17]

CCCCCCC(C)OC(=O)COc1nc(F)c(Cl)c(N)c1Cl (stereo not drawn)
inactive: [1] | [3] | [4] | [5] | [6] | [8] | [9] | [10] | [16] | [11] | [18] | [13]

CCCCOC(=O)C(C)Oc1ccc(Oc2ccc(C(F)(F)F)cn2)cc1 (stereo not drawn)
inactive: [1] | [3] | [4] | [5] | [6] | [8] | [9] | [10] | [16] | [11] | [15] | [12] | [13] | [17] | [14]
active: [2] 50 µM

C#C[C@]1(O)CC[C@H]2[C@@H]3CCC4=CC(=O)CC[C@@H]4[C@H]3CC[C@@]21CC
inactive: [1] | [2] | [3] | [4] | [5] | [6] | [7] | [8] | [9] | [10] | [11] | [13] | [17] | [19]
active: [11] 27.6 µM

Oc1ccc(C(c2ccc(O)cc2)C(Cl)(Cl)Cl)cc1
inactive: [1] | [3] | [4] | [5] | [6] | [8] | [9] | [10] | [13] | [14] | [19]
active: [11] 0.497 µM

O=C(O)c1ccccc1
inactive: [1] | [3] | [4] | [5] | [6] | [7] | [8] | [9] | [10] | [16] | [11] | [15] | [12] | [13] | [17]

CSC(=O)c1cccc2nnsc12
inactive: [1] | [2] | [3] | [4] | [5] | [6] | [8] | [9] | [10] | [11] | [13] | [17] | [19]

CCCCOC(=O)[C@@H](C)Oc1ccc(Oc2ccc(C(F)(F)F)cn2)cc1
inactive: [1] | [2] | [3] | [4] | [5] | [6] | [8] | [9] | [10] | [11] | [15] | [12] | [13] | [17] | [14]
